Out of some 5,500 compounds screened, about 2,000 (36%) were called active. Another 18% or so got no clear call; they are omitted. Rule as the data show it: active = normalized growth mostly below about 0.91 (no sharp cut-off); inconclusive = no clear call, values can overlap the other calls; inactive = mostly above about 0.92. The list shows a part of the results.
Test: chemical genetic growth profiling, strain panel (AID 1159580);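 also: tested at 20 µM; growth read once vehicle control cultures reached saturation at 30 °C; 1 = growth at the plate median or of vehicle wells; lower values mean less growth of the strain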
Conditions: S. cerevisiae deletion strains, growth OD

Measured: normalized growth

O=C(O)Cc1ccccc1I
inactive: locus YAL013W, strain DEP1, active compounds read low 1 | locus YBR229C, strain ROT2, active compounds read low 0.996 | locus YDL101C, strain DUN1, active compounds read low 0.99 | locus YDR150W, strain NUM1, active compounds read low 0.988 | locus YEL061C, strain CIN8, active compounds read low 1.02 | locus YGR078C, strain PAC10, active compounds read low 0.989 | locus YHR030C, strain SLT2, active compounds read low 1.06 | locus YHR087W, strain rtc3, active compounds read low 0.994 | locus YJL187C, strain SWE1, active compounds read low 0.952 | locus YJR043C, strain POL32, active compounds read low 1 | locus YJR075W, strain HOC1, active compounds read low 0.985 | locus YKL190W, strain CNB1, active compounds read low 1.02 | locus YLR039C, strain RIC1, active compounds read low 1.03 | locus YLR058C, strain SHM2 (second series), active compounds read low 1 | locus YLR085C, strain ARP6, active compounds read low 1.05 | locus YLR262C, strain YPT6, active compounds read low 1.05 | locus YML094W, strain GIM5, active compounds read low 1.01 | locus YMR219W, strain ESC1, active compounds read low 1.01 | locus YMR263W, strain SAP30, active compounds read low 1.01 | locus YNL153C, strain GIM3, active compounds read low 0.975 | locus YNL298W, strain CLA4 (second series), active compounds read low 1.07 | locus YNL322C, strain KRE1, active compounds read low 1 | locus YNR030W, strain Alg12, active compounds read low 1.03 | locus YOL006C, strain TOP1, active compounds read low 1.11 | locus YPL055C, strain LGE1, active compounds read low 0.978 | locus YPL241C, strain CIN2, active compounds read low 1.02 | locus YPR135W, strain CTF4, active compounds read low 1.05

From PubChem BioAssay AID1159580 (chemical genetic matrix, 2015)
